Measured values: PubChem BioAssay (NCATS)
Inconclusive results are not listed. The source made the active and inactive calls. Unless noted, the call rests on the fitted dose curve.

Key:
[1] = Validation screen for inhibitors of Lassa infection (AID 463096); further: potency means the concentration at half of the fitted maximal effect
[2] = Inducers of the Endoplasmic Reticulum Stress Response (ERSR) in human glioma: Validation (AID 504836; active means well fitted curve in the direction sought with a large enough effect; an effect the other way counts as inactive or inconclusive; further: 0% is about no effect)
How it was run: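 Stably transfected U87-MG human glioma cells carrying a GRP78-based luminescent sensor were seeded at 1000 cells/well, pin-dosed with compounds and incubated 16 h. Luciferase reagent was then added, and end-point luminescence was read after 10 min at room temperature.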

[3] = molecular target: Arylsulfatase A (Homo sapiens) (UniProt P15289); assay: qHTS screen for enhancers of Arylsulfatase A (ASA1): LOPAC Validation Assay (AID 720538; active means well fitted curve in the direction sought with a large enough effect; an effect the other way counts as inactive or inconclusive; further: 0% is about no effect)
Arylsulfatase A (Homo sapiens), sequence (P15289 whole entry, looked up): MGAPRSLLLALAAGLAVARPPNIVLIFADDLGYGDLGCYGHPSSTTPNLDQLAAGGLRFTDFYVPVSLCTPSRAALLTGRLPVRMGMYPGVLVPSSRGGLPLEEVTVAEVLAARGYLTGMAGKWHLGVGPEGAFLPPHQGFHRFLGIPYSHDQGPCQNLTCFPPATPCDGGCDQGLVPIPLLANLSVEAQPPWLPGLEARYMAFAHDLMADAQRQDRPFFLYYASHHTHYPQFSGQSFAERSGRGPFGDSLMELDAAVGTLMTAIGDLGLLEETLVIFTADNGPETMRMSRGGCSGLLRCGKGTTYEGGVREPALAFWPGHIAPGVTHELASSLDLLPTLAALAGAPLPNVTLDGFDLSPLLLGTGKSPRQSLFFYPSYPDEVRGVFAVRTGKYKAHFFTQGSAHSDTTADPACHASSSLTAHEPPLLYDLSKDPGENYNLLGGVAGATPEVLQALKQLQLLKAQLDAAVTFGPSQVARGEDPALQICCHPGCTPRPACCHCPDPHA
How it was run: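 SV40-transformed skin fibroblasts from an MLD patient (ASA-I179S) were treated with compounds for 48h at 37 degree C, then lysed with 0.5mM pNCS final substrate for 14h at room temperature; NaOH stop, fluorescence read (Ex=525 nm; Em=598 nm).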

[4] = qHTS for Inhibitors of the Functional Ribonucleoprotein Complex (vRNP) of Lassa (LASV) Arenavirus: LASV Primary Screen - GLuc reporter signal (AID 1347082; calls by dose curve; tested in HEK293 reporter line; further: series mostly up to about 57 µM; on the % scale 0 is the no-effect control and ±100 the full control effect; nearly all actives have a fitted effect of over 60% in size)
[5] = qHTS for Inhibitors of the Functional Ribonucleoprotein Complex (vRNP) of Lassa (LASV) Arenavirus: Viability assay - alamar blue signal for LASV Primary Screen (AID 1347083; calls by dose curve; tested in HEK293 reporter line; further: series mostly up to about 57 µM; on the % scale 0 is the no-effect control and ±100 the full control effect; nearly all actives have a fitted effect of over 80% in size)
[6] = qHTS for Inhibitors of the Functional Ribonucleoprotein Complex (vRNP) of Lymphocytic Choriomeningitis Arenaviruses (LCMV): Viability assay - alamar blue signal for LCMV Primary Screen (AID 1347085; calls by dose curve; tested in HEK293 reporter line; further: series mostly up to about 57 µM; on the % scale 0 is the no-effect control and ±100 the full control effect; nearly all actives have a fitted effect of over 80% in size)
[7] = molecular target: Nucleoprotein (Lymphocytic choriomeningitis virus (strain Armstrong)) (UniProt P09992); assay: qHTS for Inhibitors of the Functional Ribonucleoprotein Complex (vRNP) of Lymphocytic Choriomeningitis Arenaviruses (LCMV): LCMV Primary Screen - GLuc reporter signal (AID 1347086); further: series mostly up to about 57 µM; on the % scale 0 is the no-effect control and ±100 the full control effect; nearly all actives have a fitted effect of over 70% in size
Nucleoprotein (Lymphocytic choriomeningitis virus (strain Armstrong)), sequence (P09992 whole entry, looked up): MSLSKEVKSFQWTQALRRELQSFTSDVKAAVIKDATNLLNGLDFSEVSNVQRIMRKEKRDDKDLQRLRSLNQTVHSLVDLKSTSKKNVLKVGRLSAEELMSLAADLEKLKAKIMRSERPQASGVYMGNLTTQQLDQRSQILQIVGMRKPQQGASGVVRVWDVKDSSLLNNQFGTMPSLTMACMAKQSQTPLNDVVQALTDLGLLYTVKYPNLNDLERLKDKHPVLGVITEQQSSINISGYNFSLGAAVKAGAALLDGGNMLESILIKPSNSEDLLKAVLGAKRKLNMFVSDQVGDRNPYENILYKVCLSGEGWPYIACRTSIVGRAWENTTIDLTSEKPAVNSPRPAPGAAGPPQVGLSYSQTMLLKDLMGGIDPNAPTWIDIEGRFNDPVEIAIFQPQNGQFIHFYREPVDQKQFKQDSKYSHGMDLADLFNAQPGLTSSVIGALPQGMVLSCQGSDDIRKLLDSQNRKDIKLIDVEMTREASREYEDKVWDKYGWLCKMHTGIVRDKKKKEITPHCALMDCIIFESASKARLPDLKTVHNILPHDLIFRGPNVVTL

[8] = molecular target: Alpha-galactosidase (Coffea arabica) (UniProt Q42656); assay: Counterscreen for Glucocerebrosidase Inhibitors: qHTS Assay for Coffee Bean alpha-Galactosidase at pH 4.5 (AID 957; active means well fitted curve in the direction sought with a large enough effect; an effect the other way counts as inactive or inconclusive;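 further: series mostly up to about 77 µM; plate controls were enzyme alone for no effect and no enzyme for full effect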)
Alpha-galactosidase (Coffea arabica), sequence (Q42656 whole entry, looked up): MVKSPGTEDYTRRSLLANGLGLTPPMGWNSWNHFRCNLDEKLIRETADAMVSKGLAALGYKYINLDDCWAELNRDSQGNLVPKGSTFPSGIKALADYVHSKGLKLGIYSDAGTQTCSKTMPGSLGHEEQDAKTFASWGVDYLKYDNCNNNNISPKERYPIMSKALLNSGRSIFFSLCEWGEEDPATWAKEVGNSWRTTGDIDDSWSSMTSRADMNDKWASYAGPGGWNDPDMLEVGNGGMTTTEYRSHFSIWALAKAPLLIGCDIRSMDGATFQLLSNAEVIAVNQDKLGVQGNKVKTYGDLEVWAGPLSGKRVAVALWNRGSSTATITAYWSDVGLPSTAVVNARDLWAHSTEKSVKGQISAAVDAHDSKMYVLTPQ
How it was run: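 Fluorogenic read-out: 4-methylumbelliferone at Ex 365/Em 440 nm after NaOH/glycine stop (pH 10). Enzyme 2 nM, 4-MU-alpha-galactoside 80 uM, citrate buffer pH 4.5, 20 min RT; normalized to no-enzyme and enzyme controls.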

[9] = molecular target: Alpha-galactosidase (Coffea arabica) (UniProt Q42656); assay: Counterscreen for Glucocerebrosidase Inhibitors: qHTS Assay for Coffee Bean alpha-Galactosidase at pH 5.9 (AID 998; active means well fitted curve in the direction sought with a large enough effect; an effect the other way counts as inactive or inconclusive;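 further: plate controls were uninhibited enzyme for no effect and no-enzyme basal signal for full effect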)
How it was run: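 In 50 mM citric acid pH 5.9 with 0.005% Tween-20, coffee bean enzyme hydrolyses 80 uM 4-MU alpha-D-galactopyranoside over 20 min at RT. Activity is normalized to controls; AC50 comes from Hill-modelled concentration-response data.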

[10] = molecular target: Cytochrome P450 3A4 (Homo sapiens) (UniProt P08684); assay: qHTS Assay for Activators of Cytochrome P450 3A4 (AID 885; active means well fitted curve in the direction sought with a large enough effect; an effect the other way counts as inactive or inconclusive; further: nearly all actives have a fitted effect of over 65% in size)
Cytochrome P450 3A4 (Homo sapiens), sequence (P08684 whole entry, looked up): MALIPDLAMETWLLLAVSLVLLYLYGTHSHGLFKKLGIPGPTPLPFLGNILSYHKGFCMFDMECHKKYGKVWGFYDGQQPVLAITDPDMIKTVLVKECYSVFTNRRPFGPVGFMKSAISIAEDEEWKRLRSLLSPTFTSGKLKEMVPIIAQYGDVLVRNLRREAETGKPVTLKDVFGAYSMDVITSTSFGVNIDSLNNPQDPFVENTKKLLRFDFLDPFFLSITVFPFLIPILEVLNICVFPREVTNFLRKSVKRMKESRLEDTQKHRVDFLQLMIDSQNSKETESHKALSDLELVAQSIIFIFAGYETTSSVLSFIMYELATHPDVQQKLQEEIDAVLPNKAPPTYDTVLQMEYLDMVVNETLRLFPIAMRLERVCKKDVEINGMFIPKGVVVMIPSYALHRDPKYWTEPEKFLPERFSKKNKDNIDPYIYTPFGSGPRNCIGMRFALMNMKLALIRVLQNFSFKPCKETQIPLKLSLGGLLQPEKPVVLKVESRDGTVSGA
How it was run: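 Human CYP3A4 dealkylates Luciferin-PPXE to luciferin, which luciferase detection converts to light. Substrate was at its KM (25uM), buffer 200mM KPO4, reaction 60 min at RT.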

[11] = molecular target: Cytochrome P450 3A4 (Homo sapiens) (UniProt P08684); assay: qHTS Assay for Inhibitors and Substrates of Cytochrome P450 3A4 (AID 884; active means well fitted curve in the direction sought with a large enough effect; an effect the other way counts as inactive or inconclusive; further: series mostly up to about 57 µM; on the % scale 0 is the no-effect control and ±100 the full control effect; nearly all actives have a fitted effect of over 50% in size)
How it was run: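 Luminescent readout of luciferin produced by CYP3A4 (20 nM) dealkylation of Luciferin-PPXE, 25 uM (its KM). NADPH-driven reaction ran 60 min at RT after 10 min compound preincubation; data scaled to 57 uM ketoconazole as 100% inhibition.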

[12] = molecular target: Ubiquitin carboxyl-terminal hydrolase 1 (Homo sapiens) (UniProt O94782); assay: Inhibitors of USP1/UAF1: Pilot qHTS (AID 504865; active means well fitted curve in the direction sought with a large enough effect; an effect the other way counts as inactive or inconclusive;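 further: rhodamine fluorescence freed from ubiquitin-rhodamine substrate followed over time; top concentration of the series differs between compounds; on the % scale 0 is the no-effect control and ±100 the full control effect; nearly all actives have a fitted effect of over 35% in size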)
Ubiquitin carboxyl-terminal hydrolase 1 (Homo sapiens), sequence (O94782 whole entry, looked up): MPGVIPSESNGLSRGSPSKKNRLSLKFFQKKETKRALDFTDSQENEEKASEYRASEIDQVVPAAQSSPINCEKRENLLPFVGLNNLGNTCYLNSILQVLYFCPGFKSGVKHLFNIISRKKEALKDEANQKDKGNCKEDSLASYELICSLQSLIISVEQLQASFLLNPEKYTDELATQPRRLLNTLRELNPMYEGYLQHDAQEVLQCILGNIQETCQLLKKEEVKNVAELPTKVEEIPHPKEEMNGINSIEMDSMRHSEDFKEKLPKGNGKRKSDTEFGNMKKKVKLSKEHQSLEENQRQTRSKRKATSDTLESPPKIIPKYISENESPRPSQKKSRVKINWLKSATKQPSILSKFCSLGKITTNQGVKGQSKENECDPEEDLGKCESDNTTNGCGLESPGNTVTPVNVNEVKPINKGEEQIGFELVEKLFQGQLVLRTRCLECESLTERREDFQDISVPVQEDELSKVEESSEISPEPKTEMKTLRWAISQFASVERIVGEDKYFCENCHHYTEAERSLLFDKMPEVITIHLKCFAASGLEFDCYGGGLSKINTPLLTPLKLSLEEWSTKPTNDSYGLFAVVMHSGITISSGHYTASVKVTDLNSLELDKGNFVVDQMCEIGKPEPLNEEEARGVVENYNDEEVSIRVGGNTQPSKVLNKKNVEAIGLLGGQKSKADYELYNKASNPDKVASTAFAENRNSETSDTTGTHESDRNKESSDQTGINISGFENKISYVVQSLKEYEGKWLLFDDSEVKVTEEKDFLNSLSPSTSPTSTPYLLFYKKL
How it was run: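 USP1/UAF1 complex (1nM) preincubated with compound 15 min at room temperature, then Ub-Rho substrate (150nM final) added. Fluorescence read kinetically at 480/540 nm, 6 reads every 60 seconds. Buffer: 50mM HEPES pH 7.8, 0.5mM EDTA, 0.1 mg/ml BSA, 1mM TCEP, 0.01% Tween-20.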

[13] = molecular target: Nuclear receptor ROR-gamma (Homo sapiens) (UniProt P51449); assay: qHTS assay for small molecule antagonists of the retinoid-related orphan receptor gamma (ROR-gamma) signaling pathway (AID 651802; active means well fitted curve in the direction sought with a large enough effect; an effect the other way counts as inactive or inconclusive;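 further: CHO cells with doxycycline-induced ROR-gamma expression; luciferase reporter luminescence driven by ROR response element; series mostly up to about 92 µM; on the % scale 0 is the no-effect control and ±100 the full control effect; nearly all actives have a fitted effect of over 60% in size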)
Nuclear receptor ROR-gamma (Homo sapiens), sequence (P51449 whole entry, looked up): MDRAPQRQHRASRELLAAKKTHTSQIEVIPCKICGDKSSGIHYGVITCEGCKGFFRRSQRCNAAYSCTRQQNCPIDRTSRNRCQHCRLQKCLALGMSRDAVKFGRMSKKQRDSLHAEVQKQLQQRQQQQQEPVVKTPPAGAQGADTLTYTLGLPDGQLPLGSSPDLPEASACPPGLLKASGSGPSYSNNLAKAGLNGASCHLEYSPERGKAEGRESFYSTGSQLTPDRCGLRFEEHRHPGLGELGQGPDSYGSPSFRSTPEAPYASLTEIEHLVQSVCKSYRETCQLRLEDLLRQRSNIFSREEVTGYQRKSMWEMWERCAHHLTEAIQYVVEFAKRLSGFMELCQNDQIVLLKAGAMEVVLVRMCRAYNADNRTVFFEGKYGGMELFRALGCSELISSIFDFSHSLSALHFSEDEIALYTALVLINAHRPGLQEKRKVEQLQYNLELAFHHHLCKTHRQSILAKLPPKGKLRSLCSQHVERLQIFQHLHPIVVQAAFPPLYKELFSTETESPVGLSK
How it was run: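 Luciferase read-out: ONE-Glo luminescence after 30 min at room temperature, following 16hr doxycycline induction at 37C, 5% CO2 of CHO cells with TET-inducible ROR and RORE-LUC reporter; decreased luminescence = reduced reporter activity.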

[14] = qHTS Assay for Identifying Gametocytocidal Compounds (AID 743244; active means well fitted curve in the direction sought with a large enough effect; an effect the other way counts as inactive or inconclusive;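 further: on the % scale 0 is the no-effect control and ±100 the full control effect; actives lower the fluorescent signal which means gametocytes are killed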); settings: P. falciparum 3D7 stage III-V gametocytes, alamarBlue, 72 h; max response: active compounds read low
How it was run: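 3D7 gametocytes, stages III–V, 20,000/well; cpd 72 h, 37 °C/5% CO2; + alamarBlue 24 h; fluor. Ex 525/Em 598.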

CC(=O)[C@H]1CCC2C3CC=C4C[C@@H](OS(=O)(=O)O)CC[C@]4(C)C3CC[C@@]21C (stereo partly drawn)
inactive: Potency [1] | outcome [2] | Potency [3] | Potency [4] | Potency [5] | Potency [6] | Potency [7]

OCC1O[C@H](O)C(Cl)C(O)C1O (stereo partly drawn)
inactive: Potency [1] | outcome [2] | Potency [4] | Potency [5] | Potency [6] | Potency [7]

COc1cc(C(O)CO)ccc1OS(=O)(=O)O (stereo not drawn)
inactive: Potency [1] | outcome [2] | Potency [4] | Potency [5] | Potency [6] | Potency [7]

C[N+](C)(CCCCCC[N+](C)(C)CCCN1C(=O)c2cccc3cccc(c23)C1=O)CCCN1C(=O)c2cccc3cccc(c23)C1=O
inactive: outcome [8] | outcome [9] | Potency [1] | outcome [2] | Potency [4] | Potency [5] | Potency [6] | Potency [7]

CN1C2CCC1CC(OC(=O)C(O)c1ccccc1)C2 (stereo not drawn)
inactive: Potency [1] | outcome [2] | Potency [4] | Potency [5] | Potency [6] | Potency [7]

CC1(C)CCC2=C(O1)c1ccccc1C(=O)C2=O
inactive: Potency [10] | outcome [8] | outcome [9] | outcome [2] | Potency [4] | Potency [5] | Potency [6] | Potency [7]
active: Potency [1] 11.2 µM

COc1ccccc1N1CCN(CCN(C(=O)c2ccc(F)cc2)c2ccccn2)CC1
inactive: outcome [8] | outcome [9] | Potency [1] | outcome [2] | Potency [4] | Potency [5] | Potency [6] | Potency [7]

c1ccc(-c2ccccn2)nc1
inactive: outcome [8] | outcome [9] | Potency [1] | outcome [2] | Potency [4] | Potency [5] | Potency [6] | Potency [7]

C[C@H](NC(=O)/C(C#N)=C/c1ccc(O)c(O)c1)c1ccccc1
inactive: outcome [8] | outcome [9] | Potency [1] | outcome [2] | Potency [4] | Potency [5] | Potency [6] | Potency [7]

COc1cc(N)c(Cl)cc1C(=O)OCCN1CCCCC1
inactive: outcome [8] | outcome [9] | Potency [1] | outcome [2] | Potency [4] | Potency [5] | Potency [6] | Potency [7]

NC(Cc1cccc(-c2ccccc2CP(=O)(O)O)c1)C(=O)O (stereo not drawn)
inactive: Potency [1] | outcome [2] | Potency [4] | Potency [5] | Potency [6] | Potency [7]

O=C(O)CCCC[C@@H]1CCSS1
inactive: Potency [1] | outcome [2] | Potency [4] | Potency [5] | Potency [6] | Potency [7]

O=C(Nc1cccc(C(=O)Nc2ccc(S(=O)(=O)O)c3cc(S(=O)(=O)O)cc(S(=O)(=O)O)c23)c1)Nc1cccc(C(=O)Nc2ccc(S(=O)(=O)O)c3cc(S(=O)(=O)O)cc(S(=O)(=O)O)c23)c1
inactive: outcome [8] | outcome [9] | Potency [1] | outcome [2] | Potency [4] | Potency [5] | Potency [6] | Potency [7]

CSC(N)=NCCC[C@H](N)C(=O)O
inactive: Potency [1] | outcome [2] | Potency [4] | Potency [5] | Potency [6] | Potency [7]

Fc1ccc(C(OCCCc2cnc[nH]2)c2ccc(F)cc2)cc1
inactive: outcome [8] | outcome [9] | Potency [1] | outcome [2] | Potency [4] | Potency [5] | Potency [6] | Potency [7]

NCC(O)c1ccc(O)c(O)c1 (stereo not drawn)
inactive: Potency [1] | outcome [2] | Potency [4] | Potency [5] | Potency [6] | Potency [7]

COC(=O)C(C)(N)Cc1ccc(O)cc1 (stereo not drawn)
inactive: Potency [1] | outcome [2] | Potency [4] | Potency [5] | Potency [6] | Potency [7]

N[C@@H](CCCC(=O)O)C(=O)O
inactive: Potency [1] | outcome [2] | Potency [4] | Potency [5] | Potency [6] | Potency [7]

CC(C)NC[C@H](O)COc1ccc(CC(N)=O)cc1
inactive: outcome [8] | outcome [9] | Potency [1] | outcome [2] | Potency [4] | Potency [5] | Potency [6] | Potency [7]

COc1cc(C(O)C(=O)O)ccc1O (stereo not drawn)
inactive: Potency [1] | outcome [2] | Potency [4] | Potency [5] | Potency [6] | Potency [7]

CCCCCC(O)CCCC(=O)O (stereo not drawn)
inactive: Potency [1] | outcome [2] | Potency [4] | Potency [5] | Potency [6] | Potency [7]

OC[C@H]1O[C@@H](n2cnc3cncnc32)[C@H](O)[C@@H]1O
inactive: Potency [11] | Potency [1] | outcome [2] | Potency [4] | Potency [5] | Potency [6] | Potency [7]

Nc1ccc(CCNc2ncnc3c2ncn3C2OC(CO)C(O)C2O)cc1 (stereo not drawn)
inactive: Potency [1] | outcome [2] | Potency [4] | Potency [5] | Potency [6] | Potency [7]

COc1cccc(OC)c1OCCNCC1CSc2ccccc2O1 (stereo not drawn)
inactive: Potency [1] | outcome [2] | Potency [4] | Potency [5] | Potency [6] | Potency [7]

COC1(C2=NCCN2)COc2ccccc2O1 (stereo not drawn)
inactive: Potency [1] | outcome [2] | Potency [4] | Potency [5] | Potency [6] | Potency [7]

COc1cc(CNC(=O)CCCCCCC(C)C)ccc1O
inactive: outcome [8] | outcome [9] | Potency [1] | outcome [2] | Potency [4] | Potency [5] | Potency [6] | Potency [7]

CC(C)C[C@H](NC(=O)C1OC1C(=O)O)C(=O)NCCCCN=C(N)N (stereo partly drawn)
inactive: Potency [1] | outcome [2] | Potency [4] | Potency [5] | Potency [6] | Potency [7]

NC(CCCP(=O)(O)O)C(=O)O (stereo not drawn)
inactive: Potency [1] | outcome [2] | Potency [12] | Potency [4] | Potency [5] | Potency [6] | Potency [7]

[Li+]
inactive: outcome [8] | outcome [9] | Potency [1] | outcome [2] | Potency [4] | Potency [5] | Potency [6] | Potency [7]

Nc1ccc(N2C(=O)c3ccccc3C2=O)c(Cl)c1
inactive: outcome [8] | outcome [9] | Potency [1] | outcome [2] | Potency [4] | Potency [5] | Potency [6] | Potency [7]

CNc1ncnc2c1ncn2[C@H]1C[C@H](OP(=O)(O)O)[C@@H](COP(=O)(O)O)O1
inactive: Potency [1] | outcome [2] | Potency [4] | Potency [5] | Potency [6] | Potency [7]

CN1CCC[C@H]1c1cccnc1
inactive: Potency [1] | outcome [2] | Potency [13] | Potency [3] | max response [14] 8.91% | Potency [4] | Potency [5] | Potency [6] | Potency [7]
